{"source": "the supplement of paper PMC7695840", "note": "Where a name gives a salt, the structure may show the parent alone.", "data": [{"test_system": "Staphylococcus aureus MW2 delta-mecA (mecA-)", "test": "normalized GFP fluorescence (growth of mecA- strain) (fraction of control range); higher = more growth of mecA- strain", "settings": "compound concentration: 150 uM; cefoxitin: subinhibitory; fluorescent label: GFP", "how_it_was_run": "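Pre-induced S. aureus MW2 mecA+ (DsRed) and ΔmecA (GFP) cells were mixed 1:1 in LB with a daily-set subinhibitory cefoxitin dose. They were dispensed at 5 µL/well onto 150 μM compound (1.5% DMSO) in 1536-well plates, single replicate. Growth was 20 h at 37 °C, 90% humidity, unshaken, and DsRed (540/590) and GFP (485/520) were then read. Each channel was scaled per plate between the medians of the single-strain controls. Plates with high No Treatment ratios and rows with DsRed/GFP >10 were excluded.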", "values": [{"smiles": "CCOC(=O)C1=C(C)NC(C)=C(C(=O)OCC)C1c1ccccc1/C=C/C(=O)OC(C)(C)C", "note": "[Lacidipine (Lacipil, Motens)]", "normalized GFP fluorescence": 0.112}, {"smiles": "CC1=C(C(=O)O)N2C(=O)[C@@H](NC(=O)[C@H](N)C3=CCC=CC3)[C@H]2SC1", "normalized GFP fluorescence": 0.00153}, {"smiles": "Fc1ccc(C(c2ccc(F)cc2)N2CCN(C/C=C/c3ccccc3)CC2)cc1", "normalized GFP fluorescence": 0.0954}, {"smiles": "Oc1c(Cl)cc(Cl)c(Cl)c1Cc1c(O)c(Cl)cc(Cl)c1Cl", "normalized GFP fluorescence": 0.11}, {"smiles": "Cc1cc(-c2ccccc2)nnc1NCCN1CCOCC1", "normalized GFP fluorescence": 0.44}, {"smiles": "CCc1ccc(CCOc2ccc(CC3SC(=O)NC3=O)cc2)nc1", "note": "(stereo unspecified)", "normalized GFP fluorescence": 0.499}, {"smiles": "Cc1ncc([N+](=O)[O-])n1CCO", "normalized GFP fluorescence": 0.562}, {"smiles": "C=CC(N)CCC(=O)O", "note": "(stereo unspecified)", "normalized GFP fluorescence": 0.441}, {"smiles": "Cc1cc(/C=C/c2ccc3cc(N(C)C)ccc3[n+]2C)c(C)n1-c1ccccc1", "normalized GFP fluorescence": -0.0128}, {"smiles": "COC(=O)[C@H](c1ccccc1Cl)N1CCc2sccc2C1", "normalized GFP fluorescence": 0.0333}, {"smiles": "CCCNC(=O)NS(=O)(=O)c1ccc(Cl)cc1", "normalized GFP fluorescence": 0.221}, {"smiles": "CN(C)CC(c1ccc(O)cc1)C1(O)CCCCC1", "note": "(stereo unspecified)", "normalized GFP fluorescence": 0.107}, {"smiles": "CC(C)/N=c1\\cc2n(-c3ccc(Cl)cc3)c3ccccc3nc-2cc1Nc1ccc(Cl)cc1", "normalized GFP fluorescence": 0.344}, {"smiles": "N[C@H](C(=O)O)[C@H](O)c1ccc(O)c(O)c1", "note": "[Droxidopa (L-DOPS)]", "normalized GFP fluorescence": -0.00088}, {"smiles": "C[C@@H]1O[C@@H]1P(=O)(O)O", "normalized GFP fluorescence": 0.142}, {"smiles": "CCCCCCNC(=O)n1cc(F)c(=O)[nH]c1=O", "note": "[Carmofur]", "normalized GFP fluorescence": 0.605}, {"smiles": "COc1cccc2c1C(=O)c1c(O)c3c(c(O)c1C2=O)C[C@@](O)(C(C)=O)C[C@@H]3O[C@H]1C[C@H](N)[C@H](O)[C@H](C)O1", "normalized GFP fluorescence": -0.00425}, {"smiles": "COc1cccc2c1C(=O)c1c(O)c3c(c(O)c1C2=O)C[C@@](O)(C(=O)CO)C[C@@H]3O[C@H]1C[C@H](N)[C@H](O)[C@H](C)O1", "note": "[Doxorubicin (Adriamycin)]", "normalized GFP fluorescence": -0.0343}, {"smiles": "CCOC(=O)OC(C)OC(=O)[C@@H]1N2C(=O)[C@@H](NC(=O)[C@H](N)c3ccccc3)[C@H]2SC1(C)C", "note": "(stereo partly specified)", "normalized GFP fluorescence": 0.00819}, {"smiles": "CCCCCOC(=O)Nc1nc(=O)n([C@@H]2O[C@H](C)[C@@H](O)[C@H]2O)cc1F", "note": "[Capecitabine (Xeloda)]", "normalized GFP fluorescence": 0.0511}, {"smiles": "CN(Cc1ccc(C(C)(C)C)cc1)Cc1cccc2ccccc12", "note": "[Butenafine HCl]", "normalized GFP fluorescence": 0.11}, {"smiles": "CCC1(C)CC(=O)NC1=O", "note": "(stereo unspecified)", "normalized GFP fluorescence": 0.678}, {"smiles": "CO/N=C(\\C(=O)N[C@@H]1C(=O)N2C(C(=O)OC(C)OC(C)=O)=C(COC(N)=O)CS[C@H]12)c1ccco1", "note": "(stereo partly specified)", "normalized GFP fluorescence": 0.0118}, {"smiles": "COCC1=C(C(=O)OC(C)OC(=O)OC(C)C)N2C(=O)[C@@H](NC(=O)/C(=N\\OC)c3csc(N)n3)[C@H]2SC1", "note": "(stereo partly specified)", "normalized GFP fluorescence": 0.00501}, {"smiles": "O=C1c2ccccc2C(=O)C1c1ccccc1", "note": "[Phenindione (Rectadione)]", "normalized GFP fluorescence": 0.0982}, {"smiles": "CO[C@H]1C[C@@H]2CC[C@@H](C)[C@@](O)(O2)C(=O)C(=O)N2CCCC[C@H]2C(=O)O[C@H]([C@H](C)C[C@@H]2CC[C@@H](O)[C@H](OC)C2)CC(=O)[C@H](C)/C=C(\\C)[C@@H](O)[C@@H](OC)C(=O)[C@H](C)C[C@H](C)/C=C/C=C/C=C/1C", "note": "[Rapamycin (Sirolimus)]", "normalized GFP fluorescence": 0.00415}, {"smiles": "CCOC(=O)O[C@]1(C(=O)COC(=O)CC)CC[C@H]2[C@@H]3CCC4=CC(=O)C=C[C@]4(C)[C@H]3[C@@H](O)C[C@@]21C", "normalized GFP fluorescence": 0.129}, {"smiles": "Clc1ccc(C(c2ccccc2Cl)C(Cl)Cl)cc1", "note": "(stereo unspecified)", "normalized GFP fluorescence": 0.148}, {"smiles": "COc1cccc2c1C(=O)c1c(O)c3c(c(O)c1C2=O)C[C@@](O)(C(=O)CO)C[C@@H]3O[C@H]1C[C@H](N)[C@@H](O)[C@H](C)O1", "normalized GFP fluorescence": -0.00778}, {"smiles": "CC1(C)[C@H](C(=O)O)N2C(=O)C[C@H]2S1(=O)=O", "normalized GFP fluorescence": 0.00608}, {"smiles": "CCC(C)(C)c1ccc(CC(C)CN2C[C@@H](C)O[C@@H](C)C2)cc1", "note": "(stereo partly specified)", "normalized GFP fluorescence": 0.099}, {"smiles": "Nc1ccn([C@H]2CC[C@@H](CO)O2)c(=O)n1", "normalized GFP fluorescence": 0.265}, {"smiles": "Nc1ccn([C@@H]2O[C@H](CO)[C@@H](O)[C@@H]2O)c(=O)n1", "normalized GFP fluorescence": 0.00362}, {"smiles": "CO[C@H]1C[C@@H]2CC[C@@H](C)[C@@](O)(O2)C(=O)C(=O)N2CCCC[C@H]2C(=O)O[C@H]([C@H](C)C[C@@H]2CC[C@@H](O)[C@H](OC)C2)CC(=O)[C@H](C)/C=C(\\C)[C@@H](O)[C@@H](OC)C(=O)[C@H](C)C[C@H](C)/C=C/C=C/C=C/1C", "normalized GFP fluorescence": 0.0214}, {"smiles": "C[C@@H](O)[C@H]1C(=O)N2C(C(=O)O)=C(SCCNC=N)C[C@H]12", "normalized GFP fluorescence": -0.0325}, {"smiles": "CO[C@@]1(NC(=O)Cc2cccs2)C(=O)N2C(C(=O)O)=C(COC(N)=O)CS[C@@H]21", "normalized GFP fluorescence": 0.00393}]}]}
